Compound activity (PubChem)
CCHF vOTU inh: blocks the CCHF virus ovarian tumor domain protease; 0.55% of 370,000 active; inhibition, % at 11.5 µM; CCHFV vOTU protease, Pep-AMC fluorescence; AID 651958
GDH-TPI inh: GDH-TPI coupled enzyme inhibition counter-screen | GDH-TPI coupled enzyme counterscreen, NADH absorbance | inhibition, % at 4.8 µM | 1.2% of 360,000 active | AID 588335
Mtb FBA inh: inhibits M. tuberculosis FBA enzyme | purified M. tuberculosis FBA, fluorescence read-out | inhibition, % at 1 µM | 2.3% of 360,000 active; in the data active = inhibition above about 27%
Target sequence (P9WQA3 whole entry, looked up): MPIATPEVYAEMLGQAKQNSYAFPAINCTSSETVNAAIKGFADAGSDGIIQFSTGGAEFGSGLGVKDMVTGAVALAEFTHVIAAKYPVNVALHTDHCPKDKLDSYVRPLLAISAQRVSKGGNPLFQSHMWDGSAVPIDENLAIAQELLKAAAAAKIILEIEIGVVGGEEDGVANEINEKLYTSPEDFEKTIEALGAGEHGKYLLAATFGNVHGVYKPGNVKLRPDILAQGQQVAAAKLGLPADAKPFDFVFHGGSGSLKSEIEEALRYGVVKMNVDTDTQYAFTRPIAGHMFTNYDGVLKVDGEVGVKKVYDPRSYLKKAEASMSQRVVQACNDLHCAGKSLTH
RecA intein inh: Mtb RecA intein splicing inhibition; P9WHJ3; cell-free RecA intein splicing, fluorescence; inhibition, % (no concentration beside the values); 0.75% of 290,000 active; AID 2221; in the data active = inhibition above about 30%
Each line names hits and unclear results; the compound was inactive in the other large screens. Only some compounds are listed: those with a hit (about 4.2% of all), similar ones and a draw of the others. Cut-off read from the data, not from the text of the source, unless noted: active = inhibition above about 30%; inactive = the rest.

Cc1ccc(S(=O)(=O)NCC2CCC(C(=O)NCCCN3CCC(C)CC3)CC2)cc1 (centres undefined)	none (no result: RecA intein inh)
COc1cc2nc3occc3c(OC)c2cc1OC	none
CN(C)c1ccc(C(C(=O)NC2CCCCC2)N(Cc2ccco2)C(=O)c2snc(C(N)=O)c2N)cc1 (centres undefined)	none
CC(=O)c1cc(-c2ccc(Cl)c(Cl)c2)c(=O)n2c1CCC2	none (no result: GDH-TPI inh, Mtb FBA inh, RecA intein inh)
CC(C)NC(=O)c1sc2nc3c(c(-c4cccs4)c2c1N)CN(C)CC3	none
COc1ccc2nc(N(CCN(C)C)C(=O)/C=C/c3cccs3)sc2c1	GDH-TPI inh 32
O=C(CN1CCNCC1)N1CCOCC1	none (no result: CCHF vOTU inh, GDH-TPI inh, RecA intein inh)
NNC(=O)c1cc(NS(=O)(=O)c2cccs2)cc(NS(=O)(=O)c2cccs2)c1	none (no result: RecA intein inh)
Cc1ccsc1C(=O)N/N=C/c1ccc2c(c1)OCO2	GDH-TPI inh 36
COc1ccc(-c2nc(-c3ccccn3)ncc2S(C)(=O)=O)cc1	none
Cc1ccc(NC(=O)c2ccc(N3CCCC3=O)cc2)cc1S(=O)(=O)N1CCCCC1	none (no result: RecA intein inh)
Cc1ccc(Cn2c(C3CCCN3c3nc(C)cs3)nc3cc(C(=O)NCCCO)ccc32)cc1 (centres undefined)	none
CCOC(=O)CCCCCC(=O)Nc1ccc2c(c1)C(=O)N([C@H](C)CO)C[C@H](C)[C@@H](CN(C)S(C)(=O)=O)OCCCC[C@@H](C)O2	none (no result: RecA intein inh)
CN(C)N=Nc1ccc(S(=O)(=O)/N=C(\O)c2ccccc2)cc1	GDH-TPI inh 39
COC(=O)c1ccc(C2NC(=S)N(c3ccccc3)C(C)=C2C(=O)Nc2ccccc2OC)cc1 (centres undefined)	Mtb FBA inh active
Cc1nc(N)sc1C(=O)N/N=C/c1c[nH]c2ccccc12	GDH-TPI inh 56.5
C=CCNCc1ccc(OC)cc1OC	none (no result: GDH-TPI inh, Mtb FBA inh, RecA intein inh)
Cc1ccc(/C=C(\C#N)C(=O)NC(C)C)o1	GDH-TPI inh 65
CSc1cnc2c(=O)n(C)c(=O)[nH]c2n1	Mtb FBA inh 129.7
CC(/C=N/NC(=O)c1cccs1)=C\c1ccccc1	GDH-TPI inh 32.3
O=C(O)c1ccc(/C=N/NC(=O)c2cc3c(ccc4ccccc43)o2)cc1	GDH-TPI inh 57.3
O=c1cc(-c2ccc(O)cc2)oc2c(-c3c(O)cc(O)c4c(=O)cc(-c5ccc(O)cc5)oc34)c(O)cc(O)c12	GDH-TPI inh 35.3 (no result: RecA intein inh)
COc1ccc(NC(=O)c2cc(-c3cc(F)ccc3OCC3CCCO3)n[nH]2)cc1OC (centres undefined)	none (no result: RecA intein inh)
CC(C)(O[C@@H]1O[C@H](CO)[C@@H](O)[C@H](O)[C@H]1O)[C@H]1Cc2cc3ccc(=O)oc3cc2O1	GDH-TPI inh 33, Mtb FBA inh active
COc1c2ccoc2nc2c(OC)c(OC[C@@H](O)C(C)(C)O)ccc12	Mtb FBA inh 146 (no result: RecA intein inh)
CCNC(=O)c1ccc(CSc2ccc(Cl)cc2)cc1	none
COc1ccc(-c2c(-c3cccc(C)c3)oc3ccc(-c4ccc5c(c4)OCO5)cc23)cn1	none
COc1ccc2cc(C(=O)C3CCCN(C(=O)CSc4nnc(C)o4)C3)ccc2c1 (centres undefined)	Mtb FBA inh 126
O=C(CN1C(=O)S/C(=C\c2ccc(F)cc2)C1=O)NC1C=CS(=O)(=O)C1 (centres undefined)	GDH-TPI inh 33
Cc1onc(-c2c(F)cccc2Cl)c1C(=O)Nc1ccc(Cl)c(S(=O)(=O)N(C)C)c1	none (no result: RecA intein inh)
CCOc1ccc(/C=N/NC(=S)Nc2c(C)cccc2C)cc1	GDH-TPI inh 31.9
CC1=C(C(=O)N(C)C)CC(CC(=O)NCC2CCCCC2)C(=O)N1Cc1ccccc1 (centres undefined)	none (no result: RecA intein inh)
C=C(C)COc1ccc2c(C)c(C)c(=O)oc2c1OCC(=C)C	none
CC1CN(c2oc(Cc3cccc4ccccc34)nc2C#N)CC(C)O1 (centres undefined)	none
CCOc1ccc(/C=N/Nc2nc(=O)[nH]nc2C)cc1OC	GDH-TPI inh 33
CCCNC(=S)NNC(=O)c1cc(-c2cccnc2)nc2ccccc12	none
Cc1ccc(C(=O)N/C(=C\C=C\c2ccccc2)C(=O)NCc2ccco2)cc1	GDH-TPI inh 36
O=[N+]([O-])c1ccc(O)c(/C=N/Nc2ccc(Cl)nn2)c1	GDH-TPI inh 33.4 (no result: RecA intein inh)
Cc1cccc(NC(=S)N/N=C/c2cccc([N+](=O)[O-])c2)c1	GDH-TPI inh 32.9 (no result: CCHF vOTU inh)
Cc1cc(C#Cc2c(-c3ccccc3)n(C)c3ccccc23)ccc1F	Mtb FBA inh 27
CC(=O)Nc1ccc(S(=O)(=O)Nc2nc3ccccc3nc2Nc2ccc3ccccc3c2)cc1	none
COc1ccc(/C=C(\NC(=O)c2ccco2)C(=O)Nc2ccc(C(C)=O)cc2)cc1	GDH-TPI inh 33
Clc1ccccc1CN1CCN(/N=C/C=C/c2ccco2)CC1	GDH-TPI inh 42
COC(=O)C1(C)Cc2cc(OC(C)=O)c(OC(C)=O)cc2N1 (centres undefined)	RecA intein inh 61 (no result: CCHF vOTU inh, GDH-TPI inh, Mtb FBA inh)
